From PubChem BioAssay
Sampled rows, rich in hits. Any-hit rate of the full collection: about 4.2%.
PTK2B oligo ant = blocks oligomerization of human Pyk2 in cells | Q14289 | Q293 cells, Pyk2 FERM NanoBiT luminescence; hits give low values | z-score (the deposit names both 25 µM and 10 µM) | actives 0.83% (n = 99,000) | AID 1347419;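 active = Z-score of -3 or lower, scaled per plate to the spread of control and sample wells; inactive = z-score above -3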;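 note: negative z-score means lost luminescence so less FERM oligomerization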
Ec RNAP inh = blocks E. coli RNA polymerase transcription. inhibition, %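 (tested at 10 µM)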. AID 559. actives 0.2% (n = 62,000). fluorescence transcription assay. P0A8V2; in the data active = inhibition above about 20%;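 note: 0% = enzyme without compound and 100% = no enzyme blank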
Cav3 T inh = human Cav3.2 channel inhibition, primary screen; Cav3.2-expressing cells, Fluo-4 calcium fluorescence FDSS; hits give low values; actives 4% (n = 100,000); O95180; B-score at 10 µM; AID 449739;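 active = single-dose well whose peak fluorescence ratio is a statistical outlier from its plate by either plate-standardised score or position-corrected B-score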
CD11b adhes inh = inhibitors of human CD11b/CD18 binding to fibrinogen; K562 CD11b/CD18 adhesion to fibrinogen, ATPlite luminescence; Mn2+ added to activate the integrin; inhibition, % at 10 µM; AID 1497; P05107+P11215; actives 0.54% (n = 93,000);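 active = primary inhibition of 50% or more at 10 µM, then 40% or more on retest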
Mac1 fbg enh = enhancers of human CD11b/CD18 binding to fibrinogen | actives 0.07% (n = 93,000) | K562 CD11b/CD18 adhesion to fibrinogen, ATPlite luminescence | activation, % at 10 µM | AID 1499 | P05107+P11215;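 active = 10 µM primary screen giving 50% or more activity, confirmed by 40% or more on retest at that dose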
Active calls of the source: *; . = no result shown.

SMILES	PTK2B oligo ant	Ec RNAP inh	Cav3 T inh	CD11b adhes inh	Mac1 fbg enh
COC(=O)[C@@H]1C[C@H]2CC[C@H](O)C[C@H]2N1Cc1ccc(-c2ccccc2)cc1	.	.	-1.1	.	.
c1coc(-c2nc(-c3ccco3)c(-c3ccco3)nc2-c2ccco2)c1	0.64	23*	0.13	-4	-4
Cc1sc2ncnc(NCC3COc4ccccc4O3)c2c1C (configuration not stated)	.	.	.	100*	-9
CC1=C(C(=O)Nc2ccccc2)C(c2ccc(C)o2)n2c(s/c(=C/c3ccccc3)c2=O)=N1 (configuration not stated)	0.97	.	-3.2	28	-4
COc1ccc(C2CC2/C(=N/OC(=O)c2cccs2)c2ccccc2)cc1 (configuration not stated)	-0.83	.	-6*	21	-6
COc1cc2c(cc1OC)C(c1ccccc1)N(C(=O)c1ccco1)CC2 (configuration not stated)	.	2	-1.6	8	2
COc1cc(C2c3c(-c4cc(Cl)c(C)cc4O)n[nH]c3C(=O)N2Cc2cccnc2)ccc1O (configuration not stated)	-4.8*	6	0.68	-9	-2
COc1cccc(NC(=O)CCS(=O)(=O)c2cccs2)c1	0.93	4	1.1	0	-1
O=C1C2C3C=CC(C3)C2C(=O)N1/N=C/c1cn(Cc2ccccc2)c2ccccc12 (configuration not stated)	-0.54	.	.	.	.
Cc1ccc(C)c(NC(=O)C2C(c3ccccc3)C2(Cl)Cl)c1 (configuration not stated)	-1.1	.	-4.6*	-23	0
Cc1ccccc1Cn1ccc(NC(=O)CCSc2nc(-c3ccco3)cc(C(F)(F)F)n2)n1	-0.96	6	.	16	-1
O=C(CNC(=O)/C(=C\c1ccccc1)NC(=O)c1ccc(Br)cc1)OCc1ccccc1	-0.4	.	-6.6*	.	.
O=C(CN1CCN(c2ccc(Cl)cc2)CC1)Nc1ccc(F)cc1	2.3	2	-4.5*	18	1
CCc1ccc(-c2nc(CSCC(=O)N3CCN(c4ncccn4)CC3)c(C)o2)cc1	.	2	.	79*	-7
O=C(NCC1(c2ccccc2)CCCC1)C(=O)N1CCOCC1	0.7	.	0.0095	.	.
COC(C[C@H](O)C[C@H](O)[C@H](C)OCc1ccccc1)OC	.	.	0.48	.	.
CC(C)Cn1c(=O)c2ccccc2n2c(SCC(=O)N3c4ccccc4CC3C)nnc12 (configuration not stated)	-0.17	.	.	.	.
COc1ccc(/C=N/OCC(=O)Nn2c(C)nc3ccccc3c2=O)cc1	0.55	.	.	.	.
CCOc1ccc(CSC2=NCCN2)cc1Cl	-1.4	0	0.27	.	.
CC(C)C(=O)N1CCN(c2ccc(NC(=O)c3ccc4c(c3)OCCO4)cc2Cl)CC1	-3.6*	.	-0.7	-4	-4
Cc1ccc(-c2nnc(N3CCN(C(=O)COc4ccccc4)CC3)c3ccccc23)cc1	-2.8	.	-7.4*	-3	2
CCC(c1nnnn1Cc1ccco1)N1CCN(c2cc(Cl)ccc2C)CC1 (configuration not stated)	-0.16	.	-5.8*	-7	-1
Cc1cc(C)n(-c2cc(N3CCN(S(=O)(=O)c4ccc(Cl)cc4)CC3)ccc2[N+](=O)[O-])n1	.	.	.	-2	-1
N#CC1=C(SCC(=O)c2ccc(Br)cc2)NC2=C(C(=O)CCC2)C1c1ccco1 (configuration not stated)	0.55	2	.	18	-4
Fc1ccc(C(c2nnnn2Cc2cccs2)N2CCN(c3ccccc3)CC2)cc1 (configuration not stated)	-3.5*	.	-5.8*	.	.
SMILES	PTK2B oligo ant	Ec RNAP inh	Cav3 T inh	CD11b adhes inh	Mac1 fbg enh
CCN(CC)c1ccc(/C=C(/C#N)c2nc3ccccc3[nH]2)c(OC(C)C)c1	-3.4*	.	-3.5*	.	.
COc1ccc(Oc2ccc3c(C(F)(F)F)cc(C(F)(F)F)nc3n2)cc1	-0.55	.	0.033	1	-2
Nn1c(SCC(=O)NC2CCCc3ccccc32)nnc1-c1ccc(Cl)cc1Cl (configuration not stated)	.	.	.	0	2
Cc1snc(S(=O)(=O)/C(C#N)=N/Nc2cccc(C(F)(F)F)c2)c1C#N	0.48	.	-6.2*	90*	-6
COc1cccc(N2C(=O)N(c3ccccc3)C3CS(=O)(=O)CC32)c1 (configuration not stated)	-0.44	-5	0.56	-14	1
Cc1cc(C)c2nc3s/c(=C/c4ccccc4)c(=O)n3c2c1	.	.	.	57*	-5
CC(=O)c1sc2nc(-c3cccs3)ccc2c1N	0.35	.	-1.8	-26	2
CC(C)=C1C2CCC1C1C(=O)N(NC(=O)COc3ccc(C(C)(C)C)cc3)C(=O)C21 (configuration not stated)	-0.6	.	-8.4*	-3	-1
C/C(CC(=O)Nc1ccccc1-c1ccccc1)=N\NC(=O)COc1ccc(C)cc1Br	0.04	.	-6.5*	4	5
Cc1ccccc1NC(=S)NCC(c1cccnc1)N(C)C (configuration not stated)	.	.	.	10	-1
N#Cc1c(NC(=O)Cn2cnc3ccccc3c2=O)oc(-c2ccccc2)c1-c1ccccc1	-1.8	6	-10*	50	4
CCOC(=O)c1sc(C)c2c1NC(c1ccc(N(C)C)cc1)NC2=O (configuration not stated)	-0.65	.	-3.6*	-1	-4
COc1ccc(NC(=S)NCCC(c2ccccc2)c2ccccc2)c(OC)c1	0.71	.	-1.6	70	-7
O=c1ncn(-c2ccccc2F)c2ncccc12	0.65	.	0.34	.	.
CCCCCc1ccc(CC(=O)Nn2c(C)nc3ccccc3c2=O)cc1	-1.3	.	-3.6	88*	-3
O=C(Nc1ccccc1)c1cccc(S(=O)(=O)N2CCCCC2)c1	0.33	.	-1.7	.	.
CC(C)[C@@H]1NC(=O)c2cc([N+](=O)[O-])cc(F)c2NCCC[C@@H](C(N)=O)NC(=O)[C@H](CO)NC1=O	.	.	0.2	.	.
COc1cccc(N2CCN(C3CC(=O)N(c4ccc(Cl)c(Cl)c4)C3=O)CC2)c1 (configuration not stated)	1.4	4	-6.4*	2	-2
OC12CCCCC1C(c1ccc3c(c1)OCO3)N(Cc1ccc(F)cc1)CC2 (configuration not stated)	0.6	8	-5.9*	6	-3
c1cc(N2CCCC2)ccc1C(c1nnnn1C1CCCCC1)N1CCOCC1 (configuration not stated)	-0.04	2	-0.86	-4	2
CSc1nc(SCC(N)=O)c2c3c(sc2n1)CN(C)CC3	2.5	2	4.1*	-6	-2
CC(C)Cc1nc(N2CCN(C(=O)c3ccco3)CC2)c(C#N)c2c1CCC2	0.24	10	-7.9*	6	4
Fc1cccc(Cn2cc(C(=S)N3CCCCC3)c3ccccc32)c1	-0.87	.	-4.9*	7	-4
CN1C(=O)OC(C)(C)C1=O	.	.	1.1	.	.
O=C(CSc1nc(-c2ccc(F)cc2)cc(C(F)(F)F)n1)Nc1ccc2c(c1)OCO2	.	.	.	3	0
